In PubChem BioAssay AID1159580 (chemical genetic matrix, 2015):
In all, about 5,500 compounds went through this assay and about 2,000 (36%) were called active. Roughly 18% stayed inconclusive and do not appear here. No stated cut-off is given here; in the data, active means normalized growth mostly below about 0.91 (no sharp cut-off); inconclusive means no clear call, values can overlap the other calls; inactive means mostly above about 0.92. The list shows a part of the results.

Assay: chemical genetic growth profiling, strain panel (AID 1159580);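 further: tested at 20 µM; growth read once vehicle control cultures reached saturation at 30 °C; 1 = growth at the plate median or of vehicle wells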
Details: S. cerevisiae deletion strains, growth OD

Measured: normalized growth

NCCCCCCCCCCN
inactive: locus YAL040C, strain CLN3, stronger effect = lower value 1.01 | locus YCL061C, strain MRC1 (second series), stronger effect = lower value 1.01 | locus YDR150W, strain NUM1, stronger effect = lower value 1.01 | locus YDR363W, strain ESC2, stronger effect = lower value 1.03 | locus YER002W, strain NOP16, stronger effect = lower value 1.01 | locus YNL175C, strain NOP13, stronger effect = lower value 1.01 | locus YNL197C, strain WHI3, stronger effect = lower value 1 | locus YNL224C, strain SQS1, stronger effect = lower value 1 | locus YOR083W, strain WHI5 (second series), stronger effect = lower value 1.02 | locus YPL241C, strain CIN2, stronger effect = lower value 1.01
